Compounds with a hit are over-represented: about 2.9% of the library has one in this group of screens.
PAFAH1B2 inh: PAFAH1B2 enzyme inhibitors, primary screen, biochemical, fluorescence polarization, human. Platelet-activating factor acetylhydrolase IB subunit alpha2 (Homo sapiens), P68402. recombinant PAFAH1B2, FP-rhodamine activity probe. inhibition, % at 3.39 µM. 340,000 compounds, 1.2% hits. AID 492953, 2010;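 active means inhibition above the mean of all tested compounds plus 3 SD, cut at about 24% in these data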
PAFAH2 FP inh: PAFAH2 enzyme inhibitors, primary screen, biochemical, fluorescence polarization, human; Platelet-activating factor acetylhydrolase 2, cytoplasmic (Homo sapiens), Q99487; recombinant PAFAH2, FP-rhodamine activity probe; inhibition, % at 3.39 µM; 340,000 compounds, 0.99% hits; AID 492956, 2010;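 active means inhibition above the mean over all tested compounds plus 3 SD, cut at about 30% in these data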;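 further: inhibitors block probe labeling of enzyme so polarization drops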
Fam108B inh: mouse Fam108B serine hydrolase inhibitors, primary screen, counter-screen for RBBP9 inhibitor project, biochemical, fluorescence polarization; recombinant Fam108B, FP-Rh probe fluorescence polarization; inhibition, % at 9.51 µM; 300,000 compounds, 0.33% hits;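 active means inhibition above the screen mean inhibition plus 3 SD, computed separately per campaign, cut at about 18% in these data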;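 further: inhibitors lower polarization as less probe binds the enzyme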
PAFAH1B3 FP inh: PAFAH1B3 enzyme inhibitors, primary screen, biochemical, fluorescence polarization, human; recombinant PAFAH1B3, FP-rhodamine probe; 340,000 compounds, 0.28% hits; inhibition, % at 3.39 µM; Platelet-activating factor acetylhydrolase IB subunit alpha1 (Homo sapiens), Q15102;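 active means inhibition above the screen-wide average of all tested compounds plus 3 SD, cut at about 25% in these data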
PME-1 primary: PME-1 inhibitors via competitive probe labeling, primary screen, biochemical, fluorescence polarization, FP-Rh probe, HTS. AID 2130, 2009. 320,000 compounds, 0.53% hits. Protein phosphatase methylesterase 1 (Homo sapiens), Q9Y570. inhibition, % at 5.9 µM. recombinant PME-1;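 active means inhibition above the campaign mean of all compounds plus 3 SD, cut at about 26% in these data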;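 further: competitive labeling of PME-1 active site by serine hydrolase directed probe; inhibitors block probe labeling so polarization falls and inhibition rises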
Target sequence (Q9Y570 whole entry, looked up): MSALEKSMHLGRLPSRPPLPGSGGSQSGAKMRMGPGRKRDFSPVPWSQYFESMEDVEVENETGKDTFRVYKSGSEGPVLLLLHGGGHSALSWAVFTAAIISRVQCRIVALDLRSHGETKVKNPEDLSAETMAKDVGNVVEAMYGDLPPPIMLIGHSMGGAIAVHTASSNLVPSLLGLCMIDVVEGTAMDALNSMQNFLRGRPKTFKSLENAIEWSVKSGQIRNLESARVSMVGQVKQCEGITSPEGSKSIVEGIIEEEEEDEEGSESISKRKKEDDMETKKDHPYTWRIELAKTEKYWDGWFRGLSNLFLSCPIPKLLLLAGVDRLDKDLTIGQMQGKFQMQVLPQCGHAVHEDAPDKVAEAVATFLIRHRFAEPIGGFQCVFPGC
pPAFAH FP inh: pPAFAH enzyme inhibitors, primary screen, biochemical, fluorescence polarization, human; Platelet-activating factor acetylhydrolase (Homo sapiens), Q13093; recombinant pPAFAH, FP-rhodamine probe fluorescence polarization; inhibition, % at 3.39 µM; 330,000 compounds, 1.5% hits;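 active means inhibition above the mean inhibition across the screen plus 3 SD, cut at about 25% in these data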;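 further: inhibitors block binding of the rhodamine activity-based probe so polarization drops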
PAFAH2 FP conf: PAFAH2 enzyme inhibitors, confirmation, biochemical, fluorescence polarization, human. recombinant PAFAH2, FP-rhodamine activity probe. 2,300 compounds, 65% hits. AID 493030, 2011. shares compounds with PAFAH2 FP inh. inhibition, % at 3.39 µM;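 active means mean inhibition over three repeats above a set limit taken from the earlier primary screen, cut at about 30% in these data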;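 further: inhibitor blocks binding of rhodamine activity probe so polarization falls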
Large screens that a line does not name were inactive (follow-up assays come after a bar, where shown).

CCC(C)NCC(=O)Nc1cc(S(=O)(=O)N(CC)c2ccccc2)ccc1Cl (stereo unspecified)	none
Cc1ccc(C(=O)OCC(=O)NC2CCCC2)cc1	PAFAH2 FP inh 82.1 | PAFAH2 FP conf 76.4
Cc1ccccc1C(=O)OCc1nnc(-c2ccc(Cl)cc2)o1	PAFAH2 FP inh 33.4 | PAFAH2 FP conf inactive
O=C(COC(=O)/C=C/c1ccco1)NCc1ccco1	PAFAH2 FP inh 37 | PAFAH2 FP conf inactive
CC1CCCCC1NC(=O)COC(=O)c1cccn1C (stereo unspecified)	PAFAH2 FP inh 85 (no result: Fam108B inh) | PAFAH2 FP conf 68
CCS(=O)(=O)c1ccc(O)c(NC(=O)/C=C/c2ccccc2)c1	PAFAH2 FP inh 75 | PAFAH2 FP conf 73
COc1ccc(/C=C2\N=C(c3c(-c4ccccc4)noc3C)OC2=O)cc1OC	PAFAH2 FP inh 33.5 | PAFAH2 FP conf inactive
O=C(COC(=O)c1ccc2ncsc2c1)Nc1cccc(Cl)c1	PAFAH2 FP inh 92.5 (no result: Fam108B inh) | PAFAH2 FP conf 77.4
Cc1ccc(C(=O)c2ccccc2C(=O)OCC(=O)NCCc2ccccc2)cc1	none
O=C(COC(=O)c1cccc(O)c1)Nc1ccc(OC(F)F)cc1	PAFAH2 FP inh 64 | PAFAH2 FP conf 54
COc1ccc(C(=O)OCC(=O)NCc2ccccc2)c(OC)c1OC	PAFAH2 FP inh 57 | PAFAH2 FP conf 56
O=C(COC(=O)c1ccccc1C(=O)c1ccc(Cl)cc1)NCc1ccccc1	PAFAH2 FP inh 34 | PAFAH2 FP conf inactive
O=C(O)c1cc(NC(=O)c2cccc(F)c2)cc(NC(=O)c2cccc(F)c2)c1	none
O=C(COC(=O)C1=COCCO1)Nc1ccccc1Oc1ccccc1	none
CC(=O)Nc1ccc2ccccc2c1[N+](=O)[O-]	none (no result: Fam108B inh, PME-1 primary, pPAFAH FP inh)
COc1ccc(N2CC(O)=C(c3nc(-c4ccc(F)cc4)cs3)C2=N)cc1Cl	none
CCCOc1ccc2c3c(c(=O)oc2c1OCCC)CCCC3	PAFAH2 FP inh 34.8 | PAFAH2 FP conf inactive
CCNc1ccc(C(=O)OCC(=O)NCc2ccc(C)cc2)cc1[N+](=O)[O-]	none
Cc1ccc(N=Nc2c(O)ccc3n[nH]nc23)cc1	PAFAH2 FP inh 30 (no result: Fam108B inh, PME-1 primary, pPAFAH FP inh) | PAFAH2 FP conf inactive
O=C(OCc1nnc(-c2ccccc2)o1)c1ccccc1	PAFAH2 FP inh 57.2 | PAFAH2 FP conf 50.2
CCN(CC)CCOC(=O)c1ccc(NC(=S)NC(=O)/C=C/c2ccco2)cc1	none (no result: PAFAH1B2 inh, PAFAH2 FP inh, PAFAH1B3 FP inh)
CC(=O)Oc1ccc(/C=C/c2nc3ccccc3c(=O)o2)cc1	PAFAH2 FP inh 50 | PAFAH2 FP conf 57
CCCc1cc(=O)[nH]c(SCCc2ccccc2)n1	none
C=CCOCC(O)Cn1c(N2CCCC2)nc2c1c(=O)[nH]c(=O)n2C (stereo unspecified)	none
O=C1CC(c2ccc(O)c(O)c2)Oc2cc(O)cc(O)c21 (stereo unspecified)	none
Cc1cccc(C2c3[nH]c4ccccc4c3CCN2C(=O)c2cc(CC(C)C)[nH]c(=O)n2)n1 (stereo unspecified)	none
Cn1c(=O)c(NC2CCCCC2)c2c3c(cccc31)C(=O)c1ccccc1-2	none (no result: Fam108B inh, PME-1 primary, pPAFAH FP inh)
CCCCCCOC(=O)c1ccc(N)cc1	PAFAH2 FP inh 68 | PAFAH2 FP conf 61
COc1ccc(C(=O)OCn2nnc3ccccc3c2=O)cc1OC	PAFAH2 FP inh 36 | PAFAH2 FP conf 46
COC(=O)c1cc(S(=O)(=O)NCC2CCN(CCc3ccc(OC)cc3)CC2)c[nH]1	none
O=C(OCCOc1ccccc1F)c1cccc(S(=O)(=O)N2CCOCC2)c1	PAFAH2 FP inh 29.7 (no result: Fam108B inh) | PAFAH2 FP conf inactive
CCS(=O)(=O)c1ccc(O)c(NC(=O)CC2(CC(=O)O)CCCC2)c1	PAFAH2 FP inh 37 | PAFAH2 FP conf inactive
C/C(=C\C(=O)OCCCCCCCCC(=O)O)C[C@@H]1OC[C@H](C[C@@H]2O[C@H]2[C@@H](C)[C@H](C)O)[C@@H](O)[C@H]1O	none
